TDP1 block = TDP1 (human) enzyme inhibition. Q9NUW8. recombinant TDP1, AlphaScreen DNA substrate cleavage. Potency, µM (doses to about 130 µM), inactives show at the top dose activity change, negative = inhibition, most hits filed as inhibitors. 0.28% of 350,000 active. AID 485290; further: potency means the concentration at half of the fitted maximal effect; on the % scale 0 is the no-effect control and ±100 the full control effect; nearly all actives have a fitted effect of over 40% in size
Target sequence (Q9NUW8 whole entry, looked up): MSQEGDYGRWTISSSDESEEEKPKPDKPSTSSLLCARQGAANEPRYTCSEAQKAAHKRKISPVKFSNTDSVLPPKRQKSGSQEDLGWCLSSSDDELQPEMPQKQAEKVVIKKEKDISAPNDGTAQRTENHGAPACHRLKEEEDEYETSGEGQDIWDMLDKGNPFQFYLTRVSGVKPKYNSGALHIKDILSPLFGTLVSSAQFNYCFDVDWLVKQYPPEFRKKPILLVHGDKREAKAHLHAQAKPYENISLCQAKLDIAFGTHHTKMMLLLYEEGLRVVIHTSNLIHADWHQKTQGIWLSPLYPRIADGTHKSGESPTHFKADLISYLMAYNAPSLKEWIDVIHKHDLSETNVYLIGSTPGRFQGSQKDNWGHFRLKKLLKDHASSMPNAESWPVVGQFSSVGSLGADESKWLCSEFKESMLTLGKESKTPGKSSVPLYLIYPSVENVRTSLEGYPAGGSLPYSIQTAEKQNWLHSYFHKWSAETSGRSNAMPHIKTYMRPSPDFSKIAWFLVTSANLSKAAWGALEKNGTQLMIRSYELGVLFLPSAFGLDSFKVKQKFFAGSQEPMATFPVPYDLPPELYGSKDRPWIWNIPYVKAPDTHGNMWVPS
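Steps: enzyme plus compound, 15 min RT; add biotin/phosphotyrosine-FITC oligonucleotide (15 nM final), react 5 min; add donor/acceptor beads (10 ug/ml final), 10 min; read AlphaScreen. Tdp1 at 1 nM final.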
HepG2 tox = kills HepG2 cells in TGF-b inhibitor counter-screen; Potency, µM (top dose mostly 46.1 µM), for the others: at the top dose activity change, negative = cytotoxicity, actives largely listed as cytotoxic; HepG2 CAGA-GFP viability, ATP luminescence, 18 h; AID 588856; 0.76% of 410,000 active; further: potency means the concentration at half of the fitted maximal effect
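CellTiter-Glo luminescence gave cytotoxicity after 18 hours at 37 degrees C. The cells were HepG2 CAGA-GFP in 1% FBS DMEM, stimulated with 500 pg/mL TGF-beta after compound addition. %Activity was normalised to no-cell wells (complete cell-killing) and DMSO (no toxicity), and curves were fitted and classified.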
TDP1 cell CPT = growth inhibition of DT40 Tdp1-/-;hTDP1 cells with camptothecin (screen for TDP1 inhibitors); chicken DT40 Tdp1-/-;hTDP1 cells + 20 nM CPT, ATP luminescence, 48 h; Potency, µM (top dose mostly 46.2 µM), without a hit: at the top dose activity change, negative = growth inhibition, usual class: inhibitors; 12% of 420,000 active; AID 686979; further: potency means the concentration at half of the fitted maximal effect; on the % scale 0 is the no-effect control and ±100 the full control effect; nearly all actives have a fitted effect of over 55% in size
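Chicken DT40 Tdp1-/- cells stably complemented with human TDP1 were seeded at 400 cells/well in medium containing 20 nM camptothecin, exposed to pin-transferred compounds, and grown at 37 °C for at least 48 hr. Viability was read as ATP luminescence.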
IL1B secr inh = blocks inflammasome-driven IL-1 beta release; AID 743279; 4.7% of 360,000 active; activity change, % at 57.5 µM; THP-1 LPS/ATP IL-1B secretion, AlphaLISA, 16 h; stronger effect = lower value; in the data active means activity change below about -50%; inconclusive means mostly about -30% to -49%; further: on the % scale 0 is the no-effect control and ±100 the full control effect
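Secreted IL-1B measured by AlphaLISA bead assay after 16 h compound exposure of THP-1 cells; compounds (final up to 57.5 uM) added 1 h before LPS (250 ng/mL) and ATP (1.25 mM) stimulation; lower signal means less secretion.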
TGFb inhibitor = inhibitors of TGF-b signaling; AID 588855; HepG2 CAGA-GFP TGF-b/SMAD3 reporter, GFP fluorescence, 18 h; TGF-beta stimulated, 500 pg/mL final; Potency, µM (doses to about 46.1 µM), without a hit: top-dose activity, negative = inhibition, actives largely listed as inhibitors; 1.2% of 410,000 active; further: potency means the concentration at half of the fitted maximal effect; on the % scale 0 is the no-effect control and ±100 the full control effect; nearly all actives have a fitted effect of over 65% in size
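HEPG2 CAGA-GFP cells (1000/well, DMEM with 1% FBS) were pre-incubated 2 h at 37 degrees C, given compound by pin tool, then stimulated with TGF-beta at 500 pg/mL final for 18 h before per-cell GFP fluorescence imaging.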
DT40 TDP1 no CPT = qHTS for Inhibitors of human tyrosyl-DNA phosphodiesterase 1 (TDP1): qHTS in cells in absence of CPT. AID 686978, 2013. 15% of 420,000 active. DT40 Tdp1-/- hTDP1 cells, no CPT, ATP luminescence, 48 h. Potency, µM (top dose mostly 46.2 µM), for the others: at the highest dose activity change, negative = growth inhibition, usual class: inhibitors; further: potency means the concentration at half of the fitted maximal effect; on the % scale 0 is the no-effect control and ±100 the full control effect; nearly all actives have a fitted effect of over 55% in size
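Cells were dispensed at 400 per well, compounds added by pin tool, plates incubated ≥48 hr at 37 °C, then CellTiter-Glo added for 30 min at room temperature before luminescence reading. Line: DT40 Tdp1-/- complemented with hTDP1; camptothecin omitted.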
* = called active by the depositor; i = inactive; ? = inconclusive; . = no result given; [ ] = dose if it differs, or a comment. An excerpt weighted towards active compounds, which were near 19% of everything screened. Unless noted, the call rests on the fitted dose curve; in most records, active means well fitted curve in the direction sought with a large enough effect; inconclusive means small, poorly fitted or top-dose-only effect, or another doubt; inactive means no such curve, though single readings can be large; an effect the other way counts as inactive or inconclusive.

SMILES	TDP1 block	HepG2 tox	TDP1 cell CPT	IL1B secr inh	TGFb inhibitor	DT40 TDP1 no CPT
OCc1cc(-c2ccccn2)no1	1%	-2%	-12%	35	13%	-2%
CCCC(CC)Sc1nc2c([nH]1)c(=S)n(C)c(=O)n2C (centres undefined)	.	-1%	3.7µM*	35	7.9µM*	3.7µM*
Cc1ccc2c(c1)c1c3n2CCCN(Cc2ccccc2)C3CCC1 (centres undefined)	3%	-21%	?	-7	-10%	?
O=C(N/N=C1\CCCc2ccccc21)c1ccccc1Cl	2%	-12%	2.1µM*	-18	-13%	-25%
NC(=O)CCCn1c(C(=O)c2ccc(Cl)cc2)c2ccc([N+](=O)[O-])cc2[n+]1[O-]	3%	-33%	3.7µM*	-10	?	8.2µM*
CCOc1ccccc1N(C)C(=O)Cn1nc(Cc2ccncc2)c2ccccc2c1=O	4%	-35%	-17%	.	?	?
CCOc1ccc(NC(=O)CCSc2nc3c(c(CC)c2C#N)C(=O)CC(C)(C)C3)cc1	-1%	-2%	?	-15	0%	21µM*
Cc1cccc(CS(=O)(=O)Cc2ccc(C(=O)NCc3cccnc3)o2)c1	5%	-20%	-12%	10	-19%	-12%
COc1ccccc1CNC(=O)CCC(=O)N1CC(C)Sc2ccccc21 (centres undefined)	0%	-39%	18µM*	-28	-13%	?
COC(=O)c1c(NC(=O)CCC(=O)O)sc(Cc2ccccc2)c1C	1%	4%	-26%	21	-5%	-1%
COc1ccc(NC(=O)CSc2cn(CCNC(=O)c3ccc(OC)cc3)c3ccccc23)cc1	7%	0%	?	.	?	26µM*
CC1CCC(C(C)C)C(OC(=O)COC(=O)c2cc(O)ccc2N)C1 (centres undefined)	8%	-100%	?	-80*	?	?
CCOc1ccccc1NS(=O)(=O)c1ccc(N2CCCCS2(=O)=O)cc1	6%	10%	?	.	7%	?
CCCNC(=O)OC[C@@H]1O[C@H](CCON=C(C)C)C=C[C@@H]1Oc1ccc(OC)cc1	5%[21 µM]	.	.	.	.	.
Cc1ccc(C(=O)NCC(=O)N2CCN(c3ccccc3O)CC2)s1	.	-1%	-3%	-17	-2%	2.9µM*
CCSc1ncc(Cl)c(C(=O)Nc2ccc(S(=O)(=O)Nc3nccc(C)n3)cc2)n1	2%	-23%	-28%	.	-12%	?
C1CCC[C@H]2CCCN3CC[C@H](CCCCCC[C@@H]4CCCN5CC[C@H](CC1)OC45)OC23	1%	.	.	.	.	.
Cc1c(C(=O)NCCc2ccc(Cl)cc2)cccc1-n1cnc2cccnc21	3%	4%	15µM*	.	0%	13µM*
Cc1cc(C)c2c(N)c(C(=O)Nc3cccc(C)c3C)sc2n1	.	-2%	?	18	21%	16µM*
COc1ccc(NC2CCCN(C(=O)c3cc4ncccn4n3)C2)cc1 (centres undefined)	3%	-6%	8%	5	16%	3%
CCOc1cc(/C=N/NC(N)=S)cc(Br)c1OCc1ccccc1C	-9%	-52%	5.8µM*	68	-23%	16µM*
CCOc1ccc(N2CC(NC(=O)/C=C\c3ccc4c(c3)OCO4)CC2=O)cc1 (centres undefined)	5%	6%	-17%	.	-1%	2%
CCCCCCC1CC(CC(=O)Nc2ccc([N+](=O)[O-])cc2)C(=O)O1 (centres undefined)	0%	2%	18µM*	-61*	?	?
O=C(CN1CC[n+]2c(-c3cccs3)csc21)c1ccc(-c2ccccc2)cc1	5%	-22%	9.2µM*	-89*	-8%	8.2µM*
CCc1ccccc1NC(=O)Cn1c(=O)n(Cc2ccc(OC)cc2)c(=O)c2oc3ccccc3c21	3%	-5%	9.2µM*	.	0%	?
